Test systems include DU-145 prostate; K-562 leukemia; MALME-3M melanoma; MDA-MB-231 breast; RXF 393 renal; SF-268 CNS; SF-295 CNS; SF-539 CNS; UACC-257 melanoma; M14 melanoma.
What all share (test): NCI-60 one-dose screen, 48 h (100 = growth as untreated, 0 = no growth, -100 = all killed)
Common to all, as to conditions: 10 µM unless noted

About 83,000 compounds went through this panel and 20% of them were active in at least one assay; those are over-represented in the sample as a whole.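 The test compound was applied at a single concentration to cells in 96-well plates for 48 hours, and percent growth was recorded.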 Values without a mark were called inactive. The source made the active and inactive calls. Rule for the calls: active = growth percent below 10; inactive = the rest.

Turning to `CC(C)(C)CC(C)(C)n1nnnc1C(NC12CC3CC(CC(C3)C1)C2)c1ccccc1` (stereo not given), the growth in the experiment on DU-145 prostate was 96.5%; in the experiment on K-562 leukemia it was 73.1%; with MALME-3M melanoma it was 99.2%; in the experiment with MDA-MB-231 breast, 81.4%; in the experiment on RXF 393 renal, 85.9%; in the experiment on SF-268 CNS, 83.3%. Further, the growth in the experiment with SF-295 CNS is 75.9%; with SF-539 CNS, 95.7%; in the experiment on UACC-257 melanoma it was 89.1%; with M14 melanoma, 82.8%.

`Cc1ccc(NC(=O)Cc2ccc(/C=C/C(=O)c3ncc[nH]3)cc2)cc1`: the growth in the experiment with DU-145 prostate is 16%; in the experiment with K-562 leukemia, 8.84% (active); with MALME-3M melanoma it was 96.3%; in the experiment on MDA-MB-231 breast, 56.6%; in the experiment with RXF 393 renal, 52.7%; with SF-268 CNS, 24.7%. The growth in the experiment with SF-295 CNS is 24%; in the experiment with SF-539 CNS, -14.8% (active); in the experiment with UACC-257 melanoma, 83.4%; with M14 melanoma it was 82.5%.

Take `COc1ccccc1NC(=O)C1CC(c2ccc(F)cc2)=NO1` (stereo not given): the growth was 106% in the experiment with DU-145 prostate; 95% in the experiment with K-562 leukemia; 100% in the experiment on MALME-3M melanoma; 98.5% in the experiment on MDA-MB-231 breast; 97% in the experiment with RXF 393 renal; 97.4% with SF-268 CNS. Moreover, the growth was 96.2% with SF-295 CNS, 95.5% with SF-539 CNS, 107% in the experiment with UACC-257 melanoma and 104% with M14 melanoma.

With `CCOC(=O)[C@@H]1CCCN(S(=O)(=O)c2ccc(S(=O)(=O)N(CC)CC)c(F)c2)C1`, the growth with DU-145 prostate is 99%; in the experiment on K-562 leukemia, 37.4%; with MALME-3M melanoma it was 79.9%; with MDA-MB-231 breast, 92.9%; in the experiment on RXF 393 renal, 76.4%; in the experiment with SF-268 CNS it was 85.9%. Further, the growth with SF-295 CNS is 49.6%; in the experiment on SF-539 CNS, 88.8%; in the experiment with UACC-257 melanoma, 60.6%; in the experiment with M14 melanoma, 76.2%.

Take `O=C(O)c1ccc(-c2nn(-c3ccc(C(F)(F)F)cc3)cc2CNc2ccc(Oc3ccccc3)cc2)cc1`: the growth with DU-145 prostate was 95.5%; with K-562 leukemia, 65.3%; in the experiment with MALME-3M melanoma, 107%; with MDA-MB-231 breast, 91.4%; with RXF 393 renal it was 88.4%; with SF-268 CNS, 79.5%. The growth with SF-295 CNS is 72.7%; in the experiment with SF-539 CNS it was 89.6%; with UACC-257 melanoma, 102%; in the experiment on M14 melanoma, 84.6%.

For the molecule `O=S(=O)(NCCCNc1nccc(-c2c(-c3cccc(F)c3)nc3sccn23)n1)c1cccc(F)c1`, the growth in the experiment on DU-145 prostate is 55.5%; in the experiment with K-562 leukemia, 20.1%; in the experiment with MALME-3M melanoma, 63.2%; in the experiment on MDA-MB-231 breast, 75.9%; in the experiment with RXF 393 renal, 78.8%; in the experiment with SF-268 CNS it was 55.6%. Further, the growth in the experiment with SF-295 CNS was 51.1%; in the experiment with SF-539 CNS it was 86.4%; in the experiment with UACC-257 melanoma it was 50.8%; in the experiment on M14 melanoma, 28.6%.

With `O=C(Cn1c[n+](CC(=O)c2ccc(-c3ccccc3)cc2)c2ccccc21)Nc1cccc2cccnc12`, the growth with DU-145 prostate was 36.9%; in the experiment with K-562 leukemia, 12.6%; with MALME-3M melanoma, 8.16% (active); in the experiment on MDA-MB-231 breast, -7.75% (active); in the experiment with RXF 393 renal, 83.7%; in the experiment on SF-268 CNS it was 20.3%. Besides, the growth with SF-295 CNS was 78.1%; with SF-539 CNS, 23.6%; with UACC-257 melanoma, 10.1%; in the experiment with M14 melanoma, 28.1%.

Take `CCCCCCNC(=O)Oc1ccc(/C(=C(\C)c2ccccc2)c2ccc(OCCCN(C)C)cc2)cc1`: the growth is 99.6% in the experiment on DU-145 prostate; 3.9% (active) in the experiment on K-562 leukemia; 54% in the experiment with MALME-3M melanoma; 82.7% in the experiment on MDA-MB-231 breast; 75.4% with RXF 393 renal; 79.4% in the experiment on SF-268 CNS. The growth is 93.7% in the experiment with SF-295 CNS, 79.4% with SF-539 CNS, 86.2% in the experiment on UACC-257 melanoma and 40.1% in the experiment with M14 melanoma.

As to `O=C(CCN1CCCC1)Nc1ccc2c(NCCCCc3ccccc3)c3ccccc3nc2c1`, the growth with DU-145 prostate was -61.8% (active); with K-562 leukemia, -31.2% (active); in the experiment with MALME-3M melanoma, -88.7% (active); in the experiment on MDA-MB-231 breast, -74.9% (active); in the experiment on RXF 393 renal, 7.61% (active); with SF-268 CNS, -73.2% (active). The growth is 43.4% in the experiment with SF-295 CNS, -70.3% (active) in the experiment on SF-539 CNS, -60.8% (active) in the experiment with UACC-257 melanoma and -72.6% (active) in the experiment with M14 melanoma.

As to `O=C1Nc2cc(-c3ccc(NS(=O)(=O)c4ccccc4)cc3)ccc2/C1=C/c1ccc[nH]1`, the growth was 31.8% in the experiment with DU-145 prostate; 61% in the experiment on K-562 leukemia; 85.5% in the experiment on MALME-3M melanoma; 62.9% in the experiment with MDA-MB-231 breast; 104% with RXF 393 renal; 92.1% with SF-268 CNS. In addition, the growth in the experiment on SF-295 CNS is 98.7%; in the experiment with SF-539 CNS, 76.2%; in the experiment on UACC-257 melanoma it was 110%; in the experiment on M14 melanoma, 90.1%.

For `Oc1ccc(C(c2ccc(O)cc2)c2ccc(Br)cn2)cc1`, the growth was 47.4% with DU-145 prostate; 73.5% with K-562 leukemia; 99.3% in the experiment with MALME-3M melanoma; 83% in the experiment with MDA-MB-231 breast; -22% (active) in the experiment with RXF 393 renal; 104% in the experiment with SF-268 CNS. For the same molecule, the growth is -17.1% (active) with SF-295 CNS, 84.9% with SF-539 CNS, 91.3% in the experiment on UACC-257 melanoma and 78.8% in the experiment on M14 melanoma.

Regarding `C=C1C(=O)O[C@H]2[C@H]1CC/C(C(=O)NCCCCCNC(=O)/C1=C/CC[C@@]3(C)O[C@H]3[C@H]3OC(=O)C(=C)[C@@H]3CC1)=C\CC[C@@]1(C)O[C@@H]21`, the growth was 104% in the experiment on DU-145 prostate; 114% in the experiment with K-562 leukemia; 96.2% in the experiment on MALME-3M melanoma; 106% in the experiment with MDA-MB-231 breast; 110% in the experiment with RXF 393 renal; 96.1% with SF-268 CNS. For the same molecule, the growth is 105% in the experiment with SF-295 CNS, 105% in the experiment with SF-539 CNS, 97.7% in the experiment with UACC-257 melanoma and 92.3% with M14 melanoma.

For `ClC1=C(Br)C(Br)(Br)C(=C(Br)Br)C1(Br)Br`, the growth is 104% with DU-145 prostate; 70.1% with K-562 leukemia; 94.1% in the experiment on MALME-3M melanoma; 79.2% in the experiment with MDA-MB-231 breast; 94.3% in the experiment with RXF 393 renal; 108% in the experiment with SF-268 CNS. Besides, the growth was 115% in the experiment with SF-295 CNS, 100% with SF-539 CNS, 87.6% in the experiment with UACC-257 melanoma and 81.6% in the experiment on M14 melanoma.

The record behind these values is PubChem BioAssay (NCI).
